Seven compounds from PubChem BioAssay (Tox21) can be followed below.

Each structure is given as a SMILES string. “And” between values parts separate entries of the source, which are not always exact repeats. Equal values may be shown once. Inconclusive results are not listed. The source holds several records for some structures; these can differ, active in one and inactive in another. The source made the active and inactive calls. Unless noted, the call rests on the fitted dose curve; in most records, active means well fitted curve in the direction sought with a large enough effect in the repeat runs; inconclusive means weak or mixed curves; inactive means no such curve, though single readings can be large; an effect the other way counts as inactive or inconclusive.

Test [1] is described as follows: qHTS assay to identify small molecule antagonists of the estrogen related receptor (ERR) signaling pathway from Tox21 library - cell viability counter screen (AID 1224834). Further: nearly all actives have a fitted effect of over 30% in size. Further: potency means the concentration at half of the fitted maximal effect. Summed up:
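Cytotoxicity of test substances is gauged in the same ERR cells used for the antagonist screen, after 17.5 h of compound treatment at 37 C, by CellTiter-Fluor fluorescence measured after 30 min.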
(In general: In qHTS, concentration-response curves come from the screen itself.)

Test [2] addresses Luciferin 4-monooxygenase (Photinus pyralis) (UniProt P08659). Description: qHTS assay to identify small molecule inhibitors of firefly luciferase (AID 1224835). Further: nearly all actives have a fitted effect of over 25% in size. The procedure, abridged:
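Inhibition of purified Photinus luciferase is measured by luminescence. Substrate levels (D-luciferin, ATP) sit at their KM values. Each compound is tested in a concentration series.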

Test [3] can be described thus: qHTS assay to identify small molecule agonists of the constitutive androstane receptor (CAR) signaling pathway - cell viability counter screen (AID 1224836). Further: nearly all actives have a fitted effect of over 45% in size. Further: potency means the concentration at half of the fitted maximal effect. The procedure, abridged:
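Cell viability multiplexed with the CAR agonist screen: CellTiter-Fluor fluorescence after 23 hr at 37 C. HepG2-CYP2B6-hCAR cells got compounds at 15 concentrations with PK11195 at 0.75 uM final.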

Test [4] is described as follows: qHTS assay to identify small molecule antagonists of the constitutive androstane receptor (CAR) signaling pathway - cell viability counter screen (AID 1224837). Further: nearly all actives have a fitted effect of over 45% in size. Further: potency means the concentration at half of the fitted maximal effect. Summed up:
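Multiplexed cytotoxicity read-out for the CAR antagonist screen: double-stable HepG2-CYP2B6-hCAR cells co-treated with 50 nM CITCO (final) and compound over 15 concentrations, incubated 23 hr, then assessed by CellTiter-Fluor fluorescence.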

Test [5] concerns the target Nuclear receptor subfamily 1 group I member 3 (Homo sapiens) (UniProt Q14994). Nature of the test: qHTS assay to identify small molecule antagonists of the constitutive androstane receptor (CAR) signaling pathway (AID 1224838). Further: nearly all actives have a fitted effect of over 40% in size. The procedure, abridged: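 Compounds were titrated across 15 concentrations onto HepG2 cells double-stably expressing hCAR and a CYP2B6-2.2kb reporter, together with 50 nM CITCO (final). After 24 h at 37 C, luciferase activity was measured by luminescence.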

The target is the same in test [6]. Nature of the test: qHTS assay to identify small molecule agonists of the constitutive androstane receptor (CAR) signaling pathway (AID 1224839). Further: nearly all actives have a fitted effect of over 15% in size. Further: potency means the concentration at half of the fitted maximal effect. The procedure, abridged:
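Luminescent ONE-Glo read-out after 24 hr, 37 C exposure of double-stable HepG2-CYP2B6-hCAR reporter cells to a 15-point compound series, in the presence of 0.75 uM PK11195 (final).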

Test [7] is described as follows: qHTS assay to identify small molecule antagonists of the estrogen related receptor signaling pathway with the pleiotropic PPARgamma coactivator (PGC) from Tox21 10K library - cell viability counter screen (AID 1224840; active means well fitted cell-killing curve with a large enough effect in the repeat runs, not every such curve was filed as active; further: nearly all actives have a fitted effect of over 40% in size; further: potency means the concentration at half of the fitted maximal effect). Summed up: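 Step one, plate 2,000 PGC/ERR cells per well; step two, incubate 6 h at 37 C/5% CO2; step three, pin-transfer compounds; step four, incubate 17.5 h; step five, add CellTiter-Fluor and read fluorescence after 30 min.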

Test [8] can be described thus: qHTS assay to identify small molecule agonists of H2AX (AID 1224845; active means well fitted activation curve with a large enough effect in the signal ratio in the repeat runs, not every such curve was filed as active; the % refers to the signal ratio; further: potency means the concentration at half of the fitted maximal effect). Summed up: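 Phospho-H2AX Ser139 measured by HTRF (ex 320 nm; em 665 and 620 nm) after 24 hr antibody incubation. Compounds, 15 concentrations, 0.76% DMSO, were applied to CHO-K1 cells for 3hr at 37C before lysis.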
A short description of test [9]: qHTS assay to identify small molecule agonists of the hypoxia (HIF-1) signaling pathway (AID 1224846; active means well fitted activation curve with a large enough effect in the signal ratio in the repeat runs, not every such curve was filed as active; the % refers to the signal ratio). The procedure, abridged: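 Steps: seed ME-180 HRE-bla cells (2,000/well, 0.5% dialyzed FBS); incubate 5 hrs at 37C; pin-transfer compounds or DMSO; incubate 17 hrs; add LiveBLAzer B/G substrate CCF4-AM; measure reporter activation by FRET.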
A short description of test [10]: qHTS assay to identify small molecule agonists of H2AX - cell viability counter screen (AID 1224847; calls by dose curve; further: nearly all actives have a fitted effect of over 30% in size; further: potency means the concentration at half of the fitted maximal effect). Summed up:
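Counter-screen for viability: CellTiter-Glo ATP luminescence read after 3 h compound treatment (15-point titration, 0.76% DMSO final) of CHO-K1 cells at 37C, with 30 min room-temperature reagent incubation.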

Test [11] can be described thus: qHTS assay to identify small molecule antagonists of the estrogen related receptor (ERR) signaling pathway from Tox21 library (AID 1224848). Further: nearly all actives have a fitted effect of over 50% in size. Further: potency means the concentration at half of the fitted maximal effect. Summed up: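 Reading was by luminescence 30 min after ONE-Glo addition. Before that, ERR cells at 2,000 per well had rested 6 h at 37 C/5% CO2 and then received pin-tooled compounds in DMSO for 18 h at 37 C.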
The nature of test [12]: qHTS assay to identify small molecule agonists of the estrogen related receptor (ERR) signaling pathway from Tox21 library (AID 1224849; calls by dose curve; further: nearly all actives have a fitted effect of over 15% in size). Conditions: ERR reporter cell line, ONE-Glo luciferase, 18 h; at 92.4 µM (top of the series) unless noted. The procedure, abridged:
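Agonist signal is luciferase luminescence from an ERR reporter cell line treated 18 h at 37 C with DMSO-dissolved compounds, read 30 min after ONE-Glo addition at room temperature.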

Test [13] is described as follows: qHTS RealTime-Glo MT Cell Viability Assay in HepG2 cells - 24 hour (AID 1224867). Further: nearly all actives have a fitted effect of over 50% in size. Further: potency means the concentration at half of the fitted maximal effect. Summed up: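 Compound treatment began 5 h after plating HepG2 cells (600/well) with NanoLuc luciferase and prosubstrate. Plates stayed at 37 C for 40 h; luminescence was captured at six time points, 0 h through 40 h.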
Test [14] is described as follows: A CellTox Green Cytotoxicity Assay to monitor cytotoxicity in HEK293 cells - 0 hour (AID 1224869). Further: nearly all actives have a fitted effect of over 50% in size. Summed up:
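Cytotoxicity was tracked continuously in HEK293 cells by a DNA-binding dye excluded from viable cells. Compounds were transferred in DMSO 5 h after seeding; fluorescence was recorded at intervals up to 40 h.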

Test [15] can be described thus: qHTS assay to identify small molecule antagonists of the estrogen related receptor signaling pathway with the pleiotropic PPARgamma coactivator (PGC) from Tox21 10K library (AID 1224841; call rule not given here; further: actives are mostly falling curves and most rising ones were filed inactive; nearly all actives have a fitted effect of over 50% in size; further: potency means the concentration at half of the fitted maximal effect). The procedure, abridged:
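Antagonism in this quantitative HTS is taken from loss of luciferase signal in PGC/ERR cells. Cells (2,000/well) are treated with compounds in DMSO after a 6 h settling period and read by One-Glo luminescence after 18 h.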

Test [16] is described as follows: qHTS assay to identify small molecule agonists of the hypoxia (HIF-1) signaling pathway - cell viability counter screen (AID 1224844; calls by dose curve; further: nearly all actives have a fitted effect of over 50% in size; further: potency means the concentration at half of the fitted maximal effect). The procedure, abridged: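 Tox21 10K compounds were added to HRE-bla ME-180 cells (0.5% dialyzed FBS) and incubated 17 hrs at 37C; ATP-based CellTiter-Glo luminescence then reported cell viability in the same wells.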
A short description of test [17]: qHTS RealTime-Glo MT Cell Viability Assay in HEK293 cells - 32 hour (AID 1224868). Further: nearly all actives have a fitted effect of over 50% in size. Further: potency means the concentration at half of the fitted maximal effect. The procedure, abridged: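 Quantitative high-throughput screen of the Tox21 10K library in HEK293: cells and RealTime-Glo reagents plated together, compound added at 5 h, luminescence monitored through 40 h at 37 C.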
The nature of test [18]: qHTS assay to identify small molecule agonists of the estrogen related receptor signaling pathway with the pleiotropic PPARgamma coactivator (PGC) from Tox21 10K library (AID 1224842). Further: nearly all actives have a fitted effect of over 15% in size. The procedure, abridged: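 Luminescence from One-Glo (30 min, room temperature) measured after PGC/ERR cells had 18 h at 37 C with pinned compound (23 nL in DMSO). Cells had been seeded at 2,000 per well and pre-incubated 6 h.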

Test [19] in a line: qHTS RealTime-Glo MT Cell Viability Assay in HepG2 cells - 40 hour (AID 1224870). Further: nearly all actives have a fitted effect of over 50% in size. Summed up:
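Real-time viability: cells seeded at 600 per well together with NanoLuc and cell-permeant prosubstrate, compounds added after 5 h incubation. Luminescence tracked at 0, 8, 16, 24, 32 and 40 h of exposure.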

In test [20] the target is Thyrotropin receptor (Homo sapiens) (UniProt P16473). Description: qHTS assay to identify small molecule agonists of the thyroid stimulating hormone receptor (TSHR) signaling pathway (AID 1224843; calls by dose curve; further: nearly all actives have a fitted effect of over 45% in size). Summed up: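 HEK293 cells stably bearing the thyrotropin receptor were plated at 800 cells/well and challenged with compound (30 min, RT). Accumulated cAMP was quantified via cAMP-d2 competing for cryptate-tagged antibody.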
Thyrotropin receptor (Homo sapiens), sequence (P16473 whole entry, looked up): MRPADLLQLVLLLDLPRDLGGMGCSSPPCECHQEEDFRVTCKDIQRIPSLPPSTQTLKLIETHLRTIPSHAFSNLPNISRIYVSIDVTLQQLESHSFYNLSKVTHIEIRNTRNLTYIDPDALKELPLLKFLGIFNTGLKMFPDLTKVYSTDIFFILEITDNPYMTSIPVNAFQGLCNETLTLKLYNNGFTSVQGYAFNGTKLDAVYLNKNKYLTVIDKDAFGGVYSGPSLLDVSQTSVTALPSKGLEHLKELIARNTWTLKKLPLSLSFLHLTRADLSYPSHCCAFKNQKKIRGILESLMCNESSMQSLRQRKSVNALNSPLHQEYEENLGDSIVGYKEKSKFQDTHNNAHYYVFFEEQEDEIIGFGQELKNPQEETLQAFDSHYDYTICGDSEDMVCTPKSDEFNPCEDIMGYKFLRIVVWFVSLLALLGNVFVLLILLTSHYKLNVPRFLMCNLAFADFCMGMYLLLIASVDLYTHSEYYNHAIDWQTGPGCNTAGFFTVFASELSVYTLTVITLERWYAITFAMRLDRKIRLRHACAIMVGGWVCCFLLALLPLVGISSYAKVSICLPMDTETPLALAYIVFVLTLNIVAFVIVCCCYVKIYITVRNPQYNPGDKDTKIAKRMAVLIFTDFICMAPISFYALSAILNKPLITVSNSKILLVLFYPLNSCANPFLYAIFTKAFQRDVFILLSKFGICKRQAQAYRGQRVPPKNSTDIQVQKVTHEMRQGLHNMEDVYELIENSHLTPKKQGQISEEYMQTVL
On the % scale 0 is the no-effect control and ±100 the full control effect.

Nuclear receptor subfamily 1 group I member 3 (Homo sapiens), sequence (Q14994 whole entry, looked up): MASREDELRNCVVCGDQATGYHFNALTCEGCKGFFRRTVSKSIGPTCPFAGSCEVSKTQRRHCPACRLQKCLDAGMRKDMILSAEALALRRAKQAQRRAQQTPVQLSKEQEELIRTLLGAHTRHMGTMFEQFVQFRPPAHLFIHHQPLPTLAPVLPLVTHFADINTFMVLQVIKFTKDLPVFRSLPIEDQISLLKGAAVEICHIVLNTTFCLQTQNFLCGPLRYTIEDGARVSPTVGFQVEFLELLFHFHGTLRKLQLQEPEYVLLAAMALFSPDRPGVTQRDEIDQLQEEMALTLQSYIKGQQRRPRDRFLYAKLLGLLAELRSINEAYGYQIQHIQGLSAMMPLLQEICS
Luciferin 4-monooxygenase (Photinus pyralis), sequence (P08659 whole entry, looked up): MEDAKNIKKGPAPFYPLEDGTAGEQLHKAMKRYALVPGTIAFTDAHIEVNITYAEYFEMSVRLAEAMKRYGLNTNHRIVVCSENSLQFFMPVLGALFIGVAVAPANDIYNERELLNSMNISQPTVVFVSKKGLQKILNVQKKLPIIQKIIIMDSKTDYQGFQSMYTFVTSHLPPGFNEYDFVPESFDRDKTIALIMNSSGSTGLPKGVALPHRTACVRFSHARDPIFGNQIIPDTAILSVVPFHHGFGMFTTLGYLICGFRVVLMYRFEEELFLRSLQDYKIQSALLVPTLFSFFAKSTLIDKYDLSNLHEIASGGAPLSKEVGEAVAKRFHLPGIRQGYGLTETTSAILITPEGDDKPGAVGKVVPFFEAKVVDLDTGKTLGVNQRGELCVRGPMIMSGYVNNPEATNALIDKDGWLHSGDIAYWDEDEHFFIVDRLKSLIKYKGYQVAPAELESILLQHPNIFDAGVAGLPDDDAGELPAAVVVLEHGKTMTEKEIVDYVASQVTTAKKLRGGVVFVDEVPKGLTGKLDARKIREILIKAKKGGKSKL

Take `CCOc1cc(C(C)(C)C)ccc1C1COC(c2c(F)cccc2F)=N1` (stereo not drawn): the Potency entry in test [1], in test [2], in test [3], in [4], in test [5] and in test [7] was “inactive” throughout. Besides, the Potency result in test [8], in [13] and in test [14] was “inactive” throughout. The Potency in test [6] was 18.6 µM (active); in test [10], 30.7 µM (active); in [11], 37.1 µM (active). Further, the compound was called inactive in test [9]. Besides, the activity change, positive = activation in test [12] is -39.5% [at 42.5 µM] (inactive).

Regarding `Clc1ccc(C(c2ccc(Cl)cc2)C(Cl)(Cl)Cl)cc1`, the Potency result in test [1], in test [2], in test [3], in test [4], in test [7] and in test [13] was “inactive” throughout. Moreover, the Potency result in [14] was “inactive”. The Potency in test [15] was 17.4 µM (active) and inactive; in [16], 24.7 µM (active); in [8], 0.161 µM (active); in [10] it was 101 µM (active) and 89.8 µM (active); in [11], 54.9 µM (active) and 61.1 µM (active); in [17], 39.2 µM (active).

As to `CC(C)(c1ccc(O)c(-c2ccccc2)c1)c1ccc(O)c(-c2ccccc2)c1`, the Potency is 61.1 µM (active) in test [1]; 54.5 µM (active) in test [3]; 68.6 µM (active) in test [4]; 17.2 µM (active) in [6]; 54.5 µM (active) in test [7]; 48.6 µM (active) in test [15]. Moreover, the Potency was 17.4 µM (active) in test [16]; 25.3 µM (active) in test [10]; 24.3 µM (active) in test [11]; 49 µM (active) in [13]; 21.9 µM (active) in test [17]. Further, the Potency result in test [2] and in [14] was “inactive” throughout.

For `COC[C@H](C)N(C(=O)CCl)c1c(C)csc1C`, the Potency entry in test [1], in test [2], in test [3], in test [4], in test [7] and in test [15] was “inactive” each time. Moreover, the Potency entry in test [18], in test [16], in test [8], in test [10], in test [11] and in test [13] was “inactive” throughout. Moreover, the Potency result in [17], in test [14] and in [19] was “inactive” throughout. Further, the compound was called inactive in test [9]. For the same compound, the activity change, positive = activation in test [12] was 9.24% (inactive).

On to `CC(Cl)CN(C)C` (stereo not drawn), for which the Potency entry in [1], in [2], in [3], in test [4], in test [5] and in [6] was “inactive” each time. The Potency result in test [7], in test [8], in test [10], in test [13], in test [14] and in test [19] was “inactive” each time. Also, the compound was called inactive in test [9].

As to `Cc1c(Cl)c(=O)oc2cc(OP(=O)(OCCCl)OCCCl)ccc12`, the Potency result in test [1], in [2], in [3], in test [4], in [5] and in test [6] was “inactive” throughout. The Potency entry in test [7], in test [20], in test [16], in [10], in test [13] and in test [14] was “inactive” throughout. In addition, the outcome in [9] was inactive.

In the case of `N#CNC#N`, the Potency result in test [1], in test [2], in test [3], in test [4], in test [5] and in test [6] was “inactive” each time. Further, the Potency result in test [7], in test [20], in test [8], in test [10], in [13] and in test [17] was “inactive” in each case. Further, the Potency result in test [14] and in test [19] was “inactive” in each case. In addition, in test [9], the result was inactive.
